PubChem BioAssay (NCATS)
Results filed as inconclusive are left out. The source made the active and inactive calls. Unless noted, calls come from the whole dose curve; as a rule, active = well fitted curve in the direction sought with a large enough effect; inconclusive = small, poorly fitted or top-dose-only effect, or another doubt; inactive = no such curve, though single readings can be large; an effect the other way counts as inactive or inconclusive.

Columns and labels:
[1] = molecular target: Lysosomal acid glucosylceramidase (Homo sapiens) (UniProt P04062); assay: Glucocerebrosidase-p2 (AID 348; in the data active = potency below about 10 µM; note: potency is the fitted concentration of half-maximal effect); conditions: purified GBA, blue fluorogenic substrate, 40 min
Chain of Lysosomal acid glucosylceramidase (Homo sapiens) (P04062 whole entry, looked up): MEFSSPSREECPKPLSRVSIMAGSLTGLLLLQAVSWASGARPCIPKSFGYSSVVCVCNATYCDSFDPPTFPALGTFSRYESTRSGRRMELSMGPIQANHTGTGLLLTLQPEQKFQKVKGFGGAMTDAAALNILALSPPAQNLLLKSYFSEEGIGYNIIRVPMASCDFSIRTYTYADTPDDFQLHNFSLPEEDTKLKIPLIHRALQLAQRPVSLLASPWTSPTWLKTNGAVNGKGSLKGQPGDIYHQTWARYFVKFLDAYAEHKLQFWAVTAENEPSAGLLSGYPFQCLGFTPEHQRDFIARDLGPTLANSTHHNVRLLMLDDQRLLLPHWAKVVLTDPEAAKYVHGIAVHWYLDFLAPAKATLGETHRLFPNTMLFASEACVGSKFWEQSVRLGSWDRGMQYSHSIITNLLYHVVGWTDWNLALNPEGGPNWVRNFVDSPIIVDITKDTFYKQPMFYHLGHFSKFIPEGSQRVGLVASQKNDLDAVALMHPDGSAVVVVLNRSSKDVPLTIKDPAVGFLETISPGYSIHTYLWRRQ
How it was run: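 Compounds titrated from 0.6 nM upwards against 0.2 nM enzyme in pH 5.9 citric acid/KH2PO4, taurocholate, tween-20; blue fluorogenic substrate 80 uM, 40 min room temperature, stopped and read Ex 365/Em 440 for AC50.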

[2] = AP1 Signaling Pathway (AID 357; active = well fitted curve in either direction with a large enough effect, not every such curve was filed as active; note: % is set by controls: 0 for no effect and ±100 for the full control effect); conditions: ME-180 AP-1-bla reporter, EGF-induced, beta-lactamase ratio, 5 h; at 7.69 µM (top of the series) unless noted
How it was run: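 AP-1-bla ME-180 cells with beta-lactamase reporter under AP-1 response element, stimulated with EC50 EGF; compounds titrated, 5 hours at 37 degrees Celsius. CCF4 read at 460/530 nm ratio; positive and negative modulators judged by AC50.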

[3] = molecular target: Cytochrome P450 1A2 (Homo sapiens) (UniProt P05177); assay: p450-cyp1a2 (AID 410; calls by dose curve; note: potency is the fitted concentration of half-maximal effect;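 for activity change, negative = inhibition: -100% = full effect of reference inhibitor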)
Chain of Cytochrome P450 1A2 (Homo sapiens) (P05177 whole entry, looked up): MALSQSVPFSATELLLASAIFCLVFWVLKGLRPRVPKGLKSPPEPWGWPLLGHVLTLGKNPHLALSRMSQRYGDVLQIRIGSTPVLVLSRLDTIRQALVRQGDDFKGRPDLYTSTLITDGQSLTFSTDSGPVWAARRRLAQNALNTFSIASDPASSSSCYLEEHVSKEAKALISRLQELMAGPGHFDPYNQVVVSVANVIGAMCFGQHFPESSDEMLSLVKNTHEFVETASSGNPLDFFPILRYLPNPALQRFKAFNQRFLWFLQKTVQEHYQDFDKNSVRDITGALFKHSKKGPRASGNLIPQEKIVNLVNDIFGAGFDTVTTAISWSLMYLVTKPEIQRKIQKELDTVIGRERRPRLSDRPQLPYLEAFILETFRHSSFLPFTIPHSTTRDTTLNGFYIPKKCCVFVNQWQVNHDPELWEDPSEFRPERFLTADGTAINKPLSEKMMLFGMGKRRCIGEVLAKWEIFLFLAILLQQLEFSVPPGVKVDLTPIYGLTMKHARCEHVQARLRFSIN
How it was run: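 Inhibition was calculated relative to 57 uM furafylline (full inhibition). The reaction used human CYP1A2 at 20nM with Luciferin-ME at its Km, 100uM, driven by an NADPH-regenerating system for 60 min at room temperature.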

[4] = NFAT Signaling Pathway (AID 444; active = well fitted curve in either direction with a large enough effect, not every such curve was filed as active;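 note: carbachol stimulus at about its EC50 of 1 µM final; % is set by controls: 0 for no effect and ±100 for the full control effect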); conditions: Jurkat NFAT-bla M1, carbachol, beta-lactamase ratio, 5 h; at 7.69 µM (top of the series) unless noted
How it was run: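 Read-out: CCF4 FRET ratio (460 nm/530 nm) after 1 h RT dye loading, used for %activity and AC50 from titration series. Cells: Jurkat NFAT-β-lactamase/M1 line, treated with compound plus 1 uM carbachol for 5 h, 37 °C.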

[5] = molecular target: Glucocorticoid receptor (Homo sapiens) (UniProt P04150); assay: GR-GFP Redistribution (AID 450;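 active = compounds whose dose series gives a full or clear partial fitted curve of increased nuclear translocation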; note: potency is the fitted concentration of half-maximal effect); conditions: U2OS GR-GFP nuclear translocation, laser cytometry, 2 h
Chain of Glucocorticoid receptor (Homo sapiens) (P04150 whole entry, looked up, the tested form may be a part): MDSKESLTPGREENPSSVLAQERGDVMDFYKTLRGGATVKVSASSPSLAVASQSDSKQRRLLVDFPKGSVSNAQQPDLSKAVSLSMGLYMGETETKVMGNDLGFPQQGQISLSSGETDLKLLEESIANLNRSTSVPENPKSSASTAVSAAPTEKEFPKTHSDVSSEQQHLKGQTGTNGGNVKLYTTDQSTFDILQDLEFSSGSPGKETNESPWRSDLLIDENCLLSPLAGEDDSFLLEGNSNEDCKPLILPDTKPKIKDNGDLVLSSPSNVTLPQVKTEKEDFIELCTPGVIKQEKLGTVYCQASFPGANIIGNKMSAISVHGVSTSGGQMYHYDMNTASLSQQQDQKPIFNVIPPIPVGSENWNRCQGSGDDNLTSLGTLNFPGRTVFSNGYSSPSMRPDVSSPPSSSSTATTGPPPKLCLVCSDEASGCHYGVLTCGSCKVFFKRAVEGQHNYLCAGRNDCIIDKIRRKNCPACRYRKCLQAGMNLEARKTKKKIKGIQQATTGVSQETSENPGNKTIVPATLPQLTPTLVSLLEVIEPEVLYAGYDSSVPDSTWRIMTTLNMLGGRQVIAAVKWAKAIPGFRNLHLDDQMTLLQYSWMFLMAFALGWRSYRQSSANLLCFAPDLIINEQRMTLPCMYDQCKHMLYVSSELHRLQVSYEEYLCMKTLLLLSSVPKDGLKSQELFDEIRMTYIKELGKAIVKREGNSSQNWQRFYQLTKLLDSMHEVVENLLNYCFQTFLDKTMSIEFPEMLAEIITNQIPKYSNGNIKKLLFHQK

[6] = molecular target: Glucocorticoid receptor (Homo sapiens) (UniProt P04150); assay: GR-EFC Redistribution (AID 451; calls by dose curve; note: potency is the fitted concentration of half-maximal effect); conditions: CHO-K1 GR-EFC translocation, beta-gal luminescence, 2 h
How it was run: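 Translocation of GR-ED fusion to nuclear EA restores b-gal, read by luminescence after 1 h room-temperature detection. Engineered CHO-K1 biosensor cells, 1,000/well, exposed 2 h at 37 C to titrations up to 46 uM final.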

[7] = molecular target: Mitogen-activated protein kinase 10 (Mus musculus) (UniProt Q61831); assay: JNK3 AlphaScreen Assay (AID 530; active = well fitted curve in either direction with a large enough effect, not every such curve was filed as active;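 note: kinase came from lysate of stimulated human HepG2 cells; signal reports phosphorylation of biotinylated GST-cJun 1-79 at Ser73 with 10 µM ATP; % is set by controls: 0 for no effect and ±100 for the full control effect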)
How it was run: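 Room-temperature AlphaScreen kinase assay; pre-activated HepG2 lysate as JNK3 source, biotin-GST-cJun(1-79) substrate, 10 uM ATP, compound 15 min preincubation.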

[8] = molecular target: 3',5'-cyclic-AMP phosphodiesterase 4B (Homo sapiens) (UniProt Q07343); assay: qHTS Assay for Inhibitors of PDE-IV (AID 607; active = well fitted activation curve with a large enough effect in the main read-out, with a control signal flat, not every such curve was filed as active; note: % of control where 0% means no effect)
Chain of 3',5'-cyclic-AMP phosphodiesterase 4B (Homo sapiens) (Q07343 whole entry, looked up): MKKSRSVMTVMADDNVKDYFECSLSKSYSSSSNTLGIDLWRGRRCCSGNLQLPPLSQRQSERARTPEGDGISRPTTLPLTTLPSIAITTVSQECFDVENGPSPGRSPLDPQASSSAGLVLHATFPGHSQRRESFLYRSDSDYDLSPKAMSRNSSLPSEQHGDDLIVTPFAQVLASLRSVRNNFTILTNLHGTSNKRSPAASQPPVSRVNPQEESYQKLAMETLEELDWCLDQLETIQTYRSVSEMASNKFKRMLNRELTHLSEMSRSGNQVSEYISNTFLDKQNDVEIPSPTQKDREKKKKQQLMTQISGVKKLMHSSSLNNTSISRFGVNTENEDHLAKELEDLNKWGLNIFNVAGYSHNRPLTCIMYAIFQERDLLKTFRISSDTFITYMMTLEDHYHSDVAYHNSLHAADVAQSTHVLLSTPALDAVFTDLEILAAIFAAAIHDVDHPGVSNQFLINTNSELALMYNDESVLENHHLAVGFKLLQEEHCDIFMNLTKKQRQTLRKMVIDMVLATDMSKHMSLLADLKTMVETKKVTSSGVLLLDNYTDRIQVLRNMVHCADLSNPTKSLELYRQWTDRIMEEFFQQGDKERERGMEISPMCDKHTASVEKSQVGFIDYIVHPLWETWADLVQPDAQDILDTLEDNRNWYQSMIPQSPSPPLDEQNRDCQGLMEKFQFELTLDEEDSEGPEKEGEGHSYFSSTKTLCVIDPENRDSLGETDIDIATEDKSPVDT
How it was run: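 Cell-based read-out of cAMP via a modified cyclic nucleotide-gated channel and membrane potential dye (535/590 nm) in HEK293 cells expressing PDE4 endogenously. Compounds tested up to 22.9 uM final; 100 uM RO 20-1724 reference.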

[9] = qHTS Assay for Lipid Storage Modulators (AID 1519; calls by dose curve); conditions: Drosophila S3 cells, BODIPY lipid droplet/cell ratio, laser cytometry, cells loaded with oleic acid; for activity change, negative = inhibition: at 57.5 µM (top of the series)
How it was run: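 Cells seeded at 5,000 per well were treated with compounds over a concentration series and loaded with oleic acid (400 uM, as added). Lipid droplet fluorescence (488 nm excitation, 500-530 nm channel) was read by laser-scanning cytometry and normalized to 20 uM Triacsin C.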

[10] = molecular target: Dual specificity protein kinase CLK4 (Homo sapiens) (UniProt Q9HAZ1); assay: qHTS Assay for Inhibitors of CDC-like Kinase 4 (Kinase-Glo Assay) (AID 1770); note: nearly all actives have a fitted effect of over 65% in size; note: potency is the fitted concentration of half-maximal effect
Chain of Dual specificity protein kinase CLK4 (Homo sapiens) (Q9HAZ1 whole entry, looked up): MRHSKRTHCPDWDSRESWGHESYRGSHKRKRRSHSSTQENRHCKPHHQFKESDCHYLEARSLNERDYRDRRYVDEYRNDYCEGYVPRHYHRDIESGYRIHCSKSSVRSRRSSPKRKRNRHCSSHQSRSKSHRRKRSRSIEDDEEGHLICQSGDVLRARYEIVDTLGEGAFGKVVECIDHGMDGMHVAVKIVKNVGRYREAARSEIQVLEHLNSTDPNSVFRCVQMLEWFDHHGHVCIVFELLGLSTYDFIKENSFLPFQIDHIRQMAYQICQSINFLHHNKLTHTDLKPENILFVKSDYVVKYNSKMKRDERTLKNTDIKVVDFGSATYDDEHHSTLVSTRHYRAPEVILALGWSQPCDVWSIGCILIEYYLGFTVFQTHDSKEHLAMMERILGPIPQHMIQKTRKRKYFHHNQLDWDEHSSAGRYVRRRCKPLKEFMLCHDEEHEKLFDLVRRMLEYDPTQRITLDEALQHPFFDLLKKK
How it was run: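 Luminescent ATP-depletion read-out (Kinase-Glo) after 4.5 h room-temperature reaction of Clk4 (25 nM final) with RS peptide (100 uM) and ATP (1 uM), pH 7.5 Tris buffer with MgCl2 and DTT.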

[11] = molecular target: Dual specificity protein kinase CLK4 (Homo sapiens) (UniProt Q9HAZ1); assay: qHTS Assay for Inhibitors of CDC-like Kinase 4 (ADP-FP Assay) (AID 1795); note: nearly all actives have a fitted effect of over 60% in size; note: potency is the fitted concentration of half-maximal effect
How it was run: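 Kinase activity was measured as ADP production using Transcreener orange tracer (4 nM) and ADP antibody (1 ug/mL) fluorescence polarization, with ADP calculated from a calibration curve. The 1 h reaction contained 6.25 nM Clk4, 1 uM ATP and 100 uM RS peptide at pH 7.5 with Mg2+.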

[12] = molecular target: Ubiquitin carboxyl-terminal hydrolase 1 (Homo sapiens) (UniProt O94782); assay: Inhibitors of USP1/UAF1: Pilot qHTS (AID 504865);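 note: rhodamine fluorescence freed from ubiquitin-rhodamine substrate followed over time; top concentration of the series differs between compounds; % is set by controls: 0 for no effect and ±100 for the full control effect; nearly all actives have a fitted effect of over 35% in size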
Chain of Ubiquitin carboxyl-terminal hydrolase 1 (Homo sapiens) (O94782 whole entry, looked up): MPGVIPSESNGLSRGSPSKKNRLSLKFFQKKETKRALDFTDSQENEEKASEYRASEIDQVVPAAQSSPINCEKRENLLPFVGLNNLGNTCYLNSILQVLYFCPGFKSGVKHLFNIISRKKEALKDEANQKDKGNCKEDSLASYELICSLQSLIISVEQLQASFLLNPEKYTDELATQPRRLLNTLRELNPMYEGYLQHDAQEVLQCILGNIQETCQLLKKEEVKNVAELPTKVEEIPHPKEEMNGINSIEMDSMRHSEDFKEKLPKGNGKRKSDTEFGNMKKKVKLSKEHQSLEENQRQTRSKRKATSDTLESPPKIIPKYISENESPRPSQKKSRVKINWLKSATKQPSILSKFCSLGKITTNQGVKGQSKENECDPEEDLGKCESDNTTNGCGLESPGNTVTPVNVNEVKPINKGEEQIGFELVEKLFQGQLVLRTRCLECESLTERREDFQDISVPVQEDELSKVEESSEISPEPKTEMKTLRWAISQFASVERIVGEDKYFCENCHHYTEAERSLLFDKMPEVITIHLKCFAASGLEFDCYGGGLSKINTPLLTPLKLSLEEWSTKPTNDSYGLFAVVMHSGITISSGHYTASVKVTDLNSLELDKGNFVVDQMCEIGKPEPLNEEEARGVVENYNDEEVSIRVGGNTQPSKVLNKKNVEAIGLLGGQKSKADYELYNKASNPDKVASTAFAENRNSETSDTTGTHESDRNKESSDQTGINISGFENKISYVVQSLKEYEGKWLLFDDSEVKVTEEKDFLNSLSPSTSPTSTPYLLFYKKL
How it was run: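 Deubiquitinase activity followed as kinetic rhodamine fluorescence release from 150 nM Ub-Rho. 1 nM USP1/UAF1 with compound, after 15 min room-temperature preincubation, in HEPES pH 7.8 buffer containing TCEP, EDTA, BSA and Tween-20.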

[13] = Primary qHTS for small molecule stabilizers of the endoplasmic reticulum resident proteome: Secreted ER Calcium Modulated Protein (SERCaMP) assay (AID 1508630); note: % is set by controls: 0 for no effect and ±100 for the full control effect
How it was run: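 GLuc-SERCaMP-expressing SH-SY5Y cells, pretreated 16 h with compound, are challenged with thapsigargin to empty ER calcium stores; after 4 h, coelenterazine is added directly to the medium and luminescence is imaged.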

[14] = Stat Signaling Pathway (AID 446; active = well fitted curve in either direction with a large enough effect, not every such curve was filed as active); conditions: ME-180 SIE beta-lactamase reporter, IL-6 stimulated, 5 h; at 7.69 µM (top of the series) unless noted
How it was run: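 Reporter line: ME-180 cervical carcinoma, SIE-beta-lactamase. Treatment: compound with 40 pM IL-6, 5 hrs, 37 C, in low-serum OPTI-MEM with 10 mM HEPES pH 7.3. Detection: 460/530 nm fluorescence.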

[15] = molecular target: Cytochrome P450 3A4 (Homo sapiens) (UniProt P08684); assay: qHTS Assay for Activators of Cytochrome P450 3A4 (AID 885); note: nearly all actives have a fitted effect of over 65% in size
Chain of Cytochrome P450 3A4 (Homo sapiens) (P08684 whole entry, looked up): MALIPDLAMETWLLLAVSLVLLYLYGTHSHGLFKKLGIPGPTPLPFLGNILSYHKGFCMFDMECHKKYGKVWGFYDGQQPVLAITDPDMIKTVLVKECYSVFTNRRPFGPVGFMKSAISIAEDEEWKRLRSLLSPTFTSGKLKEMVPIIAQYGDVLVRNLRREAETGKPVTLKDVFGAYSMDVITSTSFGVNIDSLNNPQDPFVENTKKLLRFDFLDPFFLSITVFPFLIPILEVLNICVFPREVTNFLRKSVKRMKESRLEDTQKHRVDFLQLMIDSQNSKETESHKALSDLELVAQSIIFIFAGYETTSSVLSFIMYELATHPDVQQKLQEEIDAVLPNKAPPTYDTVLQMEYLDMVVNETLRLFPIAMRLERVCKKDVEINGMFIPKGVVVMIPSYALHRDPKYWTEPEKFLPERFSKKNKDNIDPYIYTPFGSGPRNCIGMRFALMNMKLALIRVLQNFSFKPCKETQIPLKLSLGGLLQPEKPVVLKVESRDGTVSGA
How it was run: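 Signal was normalized against complete inhibition by 57 uM ketoconazole. The reaction used 20nM CYP3A4 with 25uM Luciferin-PPXE, 10-min compound preincubation and a 60-min NADPH-supported step at RT.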

[16] = molecular target: Dual specificity protein kinase CLK4 (Homo sapiens) (UniProt Q9HAZ1); assay: qHTS Assay for Inhibitors of CDC-like Kinase 4 (ADP-Glo Assay) (AID 1771); note: % is set by controls: 0 for no effect and ±100 for the full control effect; nearly all actives have a fitted effect of over 70% in size
How it was run: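 Kinase reaction: Clk4 at 25 nM, RS repeat peptide substrate at 100 uM, ATP at 1 uM, 1 hr, room temperature. Product ADP detected as luciferase signal via ADP-Glo.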

[17] = measured here: cell count channel max response
[18] = measured here: lipid channel max response

Row | Structure (SMILES) | Potency [1] | activity change, negative = inhibition [2] | Potency [3] | activity change, negative = inhibition [4] | Potency [5] | Potency [6] | outcome [7] | Potency [8] | activity change, negative = inhibition [9] | max response [9, 17] [%] | max response [9, 18] [%] | Potency [10] | Potency [11] | Potency [12] | Potency [13] | activity, negative = inhibition [14] | Potency [15] | Potency [16]
1 | Cn1c(=O)c(-c2cccs2)nc2cnc(OCc3ccccc3)nc21 | > 11.4 µM (inactive) | 16% (inactive) | 7.94 µM (active) | 22.3% (inactive) | > 9.22 µM (inactive) | > 46 µM (inactive) | inactive | inactive | 6.88% (inactive) | 20.6 | 29.6 | inactive | inactive | inactive | inactive |  |  | 
2 | COc1ccc(Oc2ncc3nc(-c4ccc(OC)cc4)c(=O)n(C)c3n2)cc1 |  | -7.57% (inactive) | 3.16 µM (active) | -4.34% (inactive) | > 9.22 µM (inactive) | > 46 µM (inactive) | inactive | inactive | 2.79% (inactive) | -5.13 | -2.18 | inactive | inactive | inactive | inactive | -16.5% (inactive) | inactive | 
3 | COc1cccc(Cn2c(=O)c(-c3cc(F)cc(F)c3)nc3cnc(N4CCN(C)CC4)nc32)c1 | > 11.4 µM (inactive) |  | inactive |  |  | > 46 µM (inactive) | inactive | inactive | 1.17% (inactive) | 19 | 18.2 | inactive | inactive |  | inactive |  | inactive | 
4 | COc1ccc(-n2c(=O)c(C)nc3cnc(OC)nc32)cc1 | > 11.4 µM (inactive) | 13.3% (inactive) | inactive | 3.92% (inactive) | > 9.22 µM (inactive) | > 46 µM (inactive) | inactive | inactive | 4.38% (inactive) | 12 | 18.2 |  | inactive | inactive | inactive | -15.2% (inactive) | inactive | inactive
5 | COc1ccc(-n2c(=O)c(-c3cccs3)nc3cnc(N4CCOCC4)nc32)cc1 | > 11.4 µM (inactive) | 0.656% (inactive) | 12.6 µM (active) | -15.7% (inactive) | > 9.22 µM (inactive) | > 46 µM (inactive) | inactive | inactive | 5.16% (inactive) | 28.1 | 27.2 | inactive | inactive | inactive | inactive |  | inactive | 
6 | CN(C)c1ncnc2ccc(-c3cccnc3)cc12 | > 11.4 µM (inactive) | -15% (inactive) | 0.2 µM (active) |  | > 46 µM (inactive) | > 46 µM (inactive) | inactive | inactive | 3.37% (inactive) | 4.52 | 7.15 | 7.94 µM (active) |  | inactive | inactive | 9.76% (inactive) | inactive | 
7 | COCCn1c(=O)c(-c2ccc(Cl)cc2)nc2cnc(Oc3cccc(Cl)c3)nc21 | > 11.4 µM (inactive) | 13.2% (inactive) |  | -0.0987% (inactive) |  | > 46 µM (inactive) | inactive | inactive | 4.42% (inactive) | 19.3 | 25.5 | inactive | inactive | inactive | inactive | -8.1% (inactive) |  | 
8 | COc1ccc(-n2c(=O)cnc3cnc(N(C)C)nc32)cc1 | > 11.4 µM (inactive) | -17.5% (inactive) | 5.01 µM (active) | 15.7% (inactive) |  | > 46 µM (inactive) | inactive | inactive | 5.53% (inactive) | 17.5 | 21.2 | 11.2 µM (active) |  | inactive | inactive | -7.93% (inactive) | inactive | 
9 | Cc1noc(C)c1-c1ccc2ncnc(Nc3ccc(F)cc3)c2c1 | > 11.4 µM (inactive) | -20.2% (inactive) | 3.98 µM (active) |  | > 46 µM (inactive) | > 46 µM (inactive) | inactive | inactive | 6.07% (inactive) | 23.8 | 29.1 | 4.47 µM (active) | 3.16 µM (active) | inactive | inactive | -24.6% (inactive) | inactive | 
10 | CCNc1ncc2nc(-c3ccccc3)c(=O)n(C[C@H]3CCCO3)c2n1 | > 11.4 µM (inactive) | 0.0155% (inactive) |  |  | > 9.22 µM (inactive) | > 46 µM (inactive) | inactive |  | -15.5% (inactive) | 3.11 | -10 | inactive | inactive | inactive | inactive |  |  | 
11 | Cc1nc2cnc(N3CCOCC3)nc2n(C[C@H]2CCCO2)c1=O | > 11.4 µM (inactive) | -13.4% (inactive) |  | -4.93% (inactive) | > 9.22 µM (inactive) | > 46 µM (inactive) | inactive |  | 3.62% (inactive) | 10.2 | 13.9 | inactive | inactive | inactive | inactive | -8.29% (inactive) |  | 
12 | O=c1c(-c2ccc(F)cc2)nc2cnc(N3CCOCC3)nc2n1Cc1cccs1 | > 11.4 µM (inactive) | 14.2% (inactive) | 12.6 µM (active) | 13.3% (inactive) | > 9.22 µM (inactive) | > 46 µM (inactive) | inactive | inactive | -1.08% (inactive) | 9.38 | 7.2 |  | inactive | inactive | inactive | 18.2% (inactive) | inactive | inactive
